Test results taken from the supplement of paper PMC6555819.

Columns and labels:
Test in all cases: PBM binding z-score (relative to random genomic background probes); higher = stronger binding; sequences stand for … in GC…GCGATTGACAGCGTAGAATGAAGG
[1] = system: FXR:RXRa (NR concentration 270 nM, RXRa partner concentration 90 nM)
In short: (§1)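 Binding z-scores were set against random background probes. The data came from custom Agilent 4×180K protein-binding microarrays carrying double-stranded probes with 34-nt variable regions, incubated 1 h with ligand-free nuclear receptor dimers. Partner-specific antibodies detected binding, and scanned fluorescence was regression-normalized.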

[2] = system: LXRa:RXRa (NR concentration 270 nM, RXRa partner concentration 90 nM)
In short: as §1

[3] = system: LXRa homodimer (NR concentration 270 nM)
In short: as §1

[4] = system: LXRb:RXRa (NR concentration 270 nM, RXRa partner concentration 90 nM)
In short: as §1

[5] = system: LXRb homodimer (NR concentration 270 nM)
In short: as §1

[6] = system: PPARa:RXRa (NR concentration 270 nM, RXRa partner concentration 90 nM)
In short: as §1

[7] = system: PPARg:RXRa (NR concentration 180 nM, RXRa partner concentration 90 nM)
In short: as §1

[8] = system: PPARg:RXRa 270nM:90nM, anti-RXR (NR concentration 270 nM, RXRa partner concentration 90 nM)
In short: as §1

[9] = system: PPARg:RXRa 30nM:10nM, anti-RXR (NR concentration 30 nM, RXRa partner concentration 10 nM)
In short: as §1

[10] = system: PPARg:RXRa 90nM:30nM, anti-RXR (NR concentration 90 nM, RXRa partner concentration 30 nM)
In short: as §1

[11] = system: PPARg:RXRa DBDmut IVT, anti-RXR (DBD mutation: RXRa K156A/R161A, NR concentration 270 nM, RXRa partner concentration 90 nM)
In short: as §1

[12] = system: PPARg:RXRa IVT, anti-PPARg (NR concentration 270 nM, RXRa partner concentration 90 nM)
In short: as §1

[13] = system: PPARg DBDmut:RXRa IVT, anti-PPARg (DBD mutation: PPARg1 K132A/R137A, NR concentration 270 nM, RXRa partner concentration 90 nM)
In short: as §1

[14] = system: PPARg DBDmut IVT, anti-PPARg (DBD mutation: PPARg1 K132A/R137A, NR concentration 270 nM)
In short: as §1

[15] = system: PPARg homodimer (NR concentration 180 nM)
In short: as §1

[16] = system: PXR:RXRa (NR concentration 270 nM, RXRa partner concentration 90 nM)
In short: as §1

[17] = system: PXR homodimer (NR concentration 270 nM)
In short: as §1

[18] = system: RARa:RXR (NR concentration 270 nM, RXRa partner concentration 90 nM)
In short: as §1

[19] = system: RARa homodimer (NR concentration 270 nM)
In short: as §1

[20] = system: RARb:RXRa (NR concentration 270 nM, RXRa partner concentration 90 nM)
In short: as §1

Sequence | PBM binding z-score [1] | PBM binding z-score [2] | PBM binding z-score [3] | PBM binding z-score [4] | PBM binding z-score [5] | PBM binding z-score [6] | PBM binding z-score [7] | PBM binding z-score [8] | PBM binding z-score [9] | PBM binding z-score [10] | PBM binding z-score [11] | PBM binding z-score [12] | PBM binding z-score [13] | PBM binding z-score [14] | PBM binding z-score [15] | PBM binding z-score [16] | PBM binding z-score [17] | PBM binding z-score [18] | PBM binding z-score [19] | PBM binding z-score [20]
CAAACTAGGCCACCGGAAGGTCAAAGTCCGCATG | 2.96 | 3.08 | 3.39 | 3.15 | 0.364 | 4.46 | 5.26 | 5.14 | 1.86 | 4.33 | 7.33 | 6.74 | 1.26 | 1.26 | 3.52 | 3.81 | 1.26 | 4.32 | 1.24 | 3.54
AGTCAAGGTTCATCTAGGTAACGTAAGATATGCT | 5.36 | 4.13 | 1.89 | 2.57 | 0.451 | 3.64 | 3.69 | 3.68 | 1.41 | 2.98 | 1.12 | 3.01 | 1.11 | 1.06 | 1.29 | 2.48 | 1.61 | 2.88 | 0.372 | 2.99
CCTCCGAGGACAGAAGGTCAGAGCTGTCCGCTTT | 1.46 | 1.7 | 0.408 | 1.37 | -0.149 | 1.89 | -0.0299 | 0.869 | -0.46 | 0.274 | -0.16 | 0.312 | -1.35 | -1.76 | 2.39 | 1.76 | 0.0922 | 2.49 | 1.09 | 3.23
AGTCAAAGTTCATCTAAGTAACGTAAGATATGCT | 6.46 | 5.91 | 4.97 | 3.59 | 1.65 | 4.76 | 6.53 | 6.27 | 3.47 | 5.55 | 0.404 | 2.37 | 0.832 | 1.41 | 2.51 | 4.78 | 4.97 | 3.48 | 1.03 | 5.03
CGAACTAGGTCATCCAGAACAGTGAATACATTGA | 4.08 | 2.69 | 0.739 | 2.14 | 0.118 | 4.64 | 7.99 | 6.91 | 4.38 | 6.42 | 8.45 | 8.49 | 6.73 | 4.45 | 3.59 | 1.48 | 0.368 | 2.32 | 0.855 | 3.83
GCAGACAGGTAAAACGCAGGTAACTCAGGGTGGC | -0.253 | -0.37 | -0.412 | -0.448 | -0.917 | -0.183 | 0.515 | -0.433 | -0.834 | -0.835 | -0.691 | -0.804 | -1.23 | -0.839 | -0.847 | -0.561 | -0.484 | -0.286 | -0.674 | -0.486
GGAACGAGGCCAAAGTTGATAGCATCTGTCGACG | 0.0318 | -0.0376 | -0.578 | -0.183 | -0.827 | 3.46 | 5.8 | 6.25 | 5.14 | 6.31 | 2.57 | 2.98 | -0.146 | -0.0906 | 0.104 | 0.113 | -0.124 | 0.441 | -0.395 | 1.33
TCTCGGAGGACACGAAAGGTCAGAGATCGACATC | 3.24 | 3.71 | 2.64 | 3.32 | 0.0145 | 3.65 | 1.5 | 2.75 | 2.97 | 2.88 | 1.64 | 1.91 | 0.484 | 0.156 | 2.63 | 3.95 | 0.205 | 4.31 | 0.638 | 4.4
CAAATTAGGTCAAGGTCAAAGTCGGTTTGTGCCA | 6.89 | 5.96 | 4.73 | 4.86 | 2.29 | 6.17 | 9.22 | 8.16 | 6.73 | 8.31 | 8.62 | 8.52 | 4.74 | 1.94 | 5.8 | 5.5 | 3.06 | 5.77 | 4.26 | 5.2
CCGACTGGAGCAGAAAGGTTACCATACCATCCGG | 0.42 | 0.894 | -0.0298 | 0.813 | -0.611 | 1.77 | 1.61 | 2.5 | 0.683 | 2.24 | 0.54 | 0.511 | -0.716 | -0.66 | 0.708 | 1.02 | -0.102 | 2.11 | -0.788 | 1.52
